# Measured values from PMC7819943, “Rice protein-binding microarrays: a tool to detect cis-acting elements near promoter regions in rice”.
# In all, about 39,000 sequences were measured (“fluorescence intensity (a.u.)”: median about 4,300, highest 2% from about 39,000 on). Shown is part of a subset that was picked to be rich in the highest values.
# Target: T1, OsSMF1 (Oryza sativa, UniProt Q6ZLB0 1-436)
# T1 sequence: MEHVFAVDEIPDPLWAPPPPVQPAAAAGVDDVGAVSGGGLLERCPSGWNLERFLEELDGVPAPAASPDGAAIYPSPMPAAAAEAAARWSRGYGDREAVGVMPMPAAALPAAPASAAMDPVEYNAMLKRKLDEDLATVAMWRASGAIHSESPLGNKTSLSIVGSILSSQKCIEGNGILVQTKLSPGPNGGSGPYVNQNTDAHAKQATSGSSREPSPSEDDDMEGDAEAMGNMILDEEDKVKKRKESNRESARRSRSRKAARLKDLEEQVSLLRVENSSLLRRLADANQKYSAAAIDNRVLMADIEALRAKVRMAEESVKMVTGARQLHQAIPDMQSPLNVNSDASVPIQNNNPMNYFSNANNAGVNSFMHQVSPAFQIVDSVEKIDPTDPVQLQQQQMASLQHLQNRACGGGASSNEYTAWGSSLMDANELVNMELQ
# Test: protein-binding microarray (RPBM); PBS, 2% BSA, 51.3 ng/ul salmon testes DNA, 50 uM zinc acetate, 200 nM TF, 25 C, 1 h; high values mean tight binding
# Conditions: protein: recombinant; tags: N-terminal polyhistidine and DsRed monomer fusion (pET32a); chain copies: 2; label: CyDye5-dUTP incorporated in the synthesized complementary strand; 3' TTTTT single-stranded linker to array surface; dsDNA, one strand shown
# In short: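 Using Ni–NTA, transcription factors fused N-terminally to polyhistidine and DsRed were purified after expression in E. coli BL21-CodonPlus. These were incubated at 200 nM with a blocked, double-stranded custom Agilent array for 1 h at 25 °C in a buffer containing 50 µM zinc acetate, and the array was washed. The binding signal is per-feature fluorescence intensity (arbitrary units) on an Axon 4000B scanner.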
row,Sequence,binding signal
1,ACATCCGAGAGACTAGGCCGACAAATCACCACCGACACGTCGGAGTCACCTAGTGCAG,5890 fluorescence intensity (a.u.)
2,GCAACAGTGTTATGCAACAGTGTCATTCAGTCTCTACACACGGAGTCACCTAGTGCAG,32000 fluorescence intensity (a.u.)
3,TTACGAGACGAATCTTTTAAGACTAATTGCTCCATGATTTCGGAGTCACCTAGTGCAG,3280 fluorescence intensity (a.u.)
4,TTGTGTGCATTTCGGCATTTGGCTACAAGATTCTTGCAGTCGGAGTCACCTAGTGCAG,39600 fluorescence intensity (a.u.)
5,TTTCAATTATTTAGGTATTAACATTAACTACTTTACTAACCGGAGTCACCTAGTGCAG,14800 fluorescence intensity (a.u.)
6,GGACGGTTTCGCTGATGTGGCGCCTACGTGGCATCCTAATCGGAGTCACCTAGTGCAG,20300 fluorescence intensity (a.u.)
7,ATGTTTCTGCGGCCCGTCATCCGTGTTTGAGTCGGTTATACGGAGTCACCTAGTGCAG,4220 fluorescence intensity (a.u.)
8,CAGATATTATATTACGTAACATCTTCGTCAAGCTTACAATCGGAGTCACCTAGTGCAG,3850 fluorescence intensity (a.u.)
9,AACTGGAACCCTTAGCCACTGTGAGGTGTACATCTGACAACGGAGTCACCTAGTGCAG,4990 fluorescence intensity (a.u.)
10,GCAACCACCGTGACGCCGCCGCGCGCCCACTGGAACACGTCGGAGTCACCTAGTGCAG,5010 fluorescence intensity (a.u.)
11,AAAGGGCAGGCACATCGCTTTCGGGCCCTGTCACGTACCCCGGAGTCACCTAGTGCAG,3920 fluorescence intensity (a.u.)
12,TTCGAGCAACTCTACCTGGATCCAGACCAACCCCAGTAGACGGAGTCACCTAGTGCAG,50400 fluorescence intensity (a.u.)
13,AGCACACATACTAGTACTATATGACAAGTCCACGGAGAGCCGGAGTCACCTAGTGCAG,3760 fluorescence intensity (a.u.)
14,TTGTCGCGATGTGCCCCTTCTACGGGGTGCCACGTCACATCGGAGTCACCTAGTGCAG,39500 fluorescence intensity (a.u.)
15,TCCTTGTCGCGCTGCCATCGCCACCCAATGCCATCGAGCTCGGAGTCACCTAGTGCAG,49600 fluorescence intensity (a.u.)
16,CTTGGCCGTGGCCGCTGACATGGCATCACCTCATCCGCAACGGAGTCACCTAGTGCAG,4320 fluorescence intensity (a.u.)
17,ACGCATGGATCCACGTGACGTCACGCCACGTCATCCACCACGGAGTCACCTAGTGCAG,60800 fluorescence intensity (a.u.)
18,GTCCCTATCACATCGGATGTTTGAACAAAACAGAATATACCGGAGTCACCTAGTGCAG,45600 fluorescence intensity (a.u.)
19,GTCCGATCGGACGCACCACGCATCCTAGCCGTCCACGCCACGGAGTCACCTAGTGCAG,3180 fluorescence intensity (a.u.)
20,CGCTCATGAAGCTCCTTCCCTACGCGCGCTCGCCGAATCGCGGAGTCACCTAGTGCAG,44000 fluorescence intensity (a.u.)
21,ATGCAGGCCACCTCACGCCACACGCTGTATCGCGCCCATACGGAGTCACCTAGTGCAG,5790 fluorescence intensity (a.u.)
22,CGGAAACAGATCATCAAACCCATACGTCAGTGATCCAAGTCGGAGTCACCTAGTGCAG,3410 fluorescence intensity (a.u.)
23,AAAGCCGCACACGTGTTTCCCGCGACCGCGCCACGTCACCCGGAGTCACCTAGTGCAG,46700 fluorescence intensity (a.u.)
24,GTTGACCGTCTACGTGGCATTCCACGTAGGCAGCTCATTTCGGAGTCACCTAGTGCAG,16600 fluorescence intensity (a.u.)

row,Sequence,binding signal
1,ACTCCGGTCCAGGAAAATTATTCCTATAGTAATGTAATAACGGAGTCACCTAGTGCAG,42900 fluorescence intensity (a.u.)
2,CGCCGCCGGCCGCGCCGCCGCTGCCGCCGTCGCCCCGCGCCGGAGTCACCTAGTGCAG,3450 fluorescence intensity (a.u.)
3,CCCTCTCCACATTCTCTTCCACCTGTGTTCCCCTTTTCTTCGGAGTCACCTAGTGCAG,3320 fluorescence intensity (a.u.)
4,GTGGAGGCGAGGCGGCGAGAGGCGGGTAGCAGTGGAGGAGCGGAGTCACCTAGTGCAG,3430 fluorescence intensity (a.u.)
5,TCACGCTGACCAAACACCATCTGTTATTCTGTTTGTTTGTCGGAGTCACCTAGTGCAG,3640 fluorescence intensity (a.u.)
6,CTTGCCTCCGCCCATAAATACCACCCGCATTGGCGTTCAGCGGAGTCACCTAGTGCAG,50900 fluorescence intensity (a.u.)
7,GCCCTCCCTGTCATCCCCGTCACCCATCCTGCCTGCTTTTCGGAGTCACCTAGTGCAG,8530 fluorescence intensity (a.u.)
8,ATATATTGACAAGGCAATGACATAGATAGCTAGACATATCCGGAGTCACCTAGTGCAG,3190 fluorescence intensity (a.u.)
9,CTGGAGCGGGCGGCCACGGTCACGCCACGTCAGCTTCCATCGGAGTCACCTAGTGCAG,42100 fluorescence intensity (a.u.)
10,TCGCTGCCCTCCCGCCCGTTGGCCGAAGGGGAAGAAGGGGCGGAGTCACCTAGTGCAG,36900 fluorescence intensity (a.u.)
11,TCGGCGGCGAACTTCCCCGCCGACGTGCCAGATCTCAAACCGGAGTCACCTAGTGCAG,4610 fluorescence intensity (a.u.)
12,CCAATATATAATTGCCACGTCATCGCCGCGTCAATGCCACCGGAGTCACCTAGTGCAG,28100 fluorescence intensity (a.u.)
13,GCTACTAAGGAGTACTACAATATTGCATCATCGTCATCATCGGAGTCACCTAGTGCAG,6340 fluorescence intensity (a.u.)
14,GACTCCCGCGTGCTCGCCGCGCCGCCCACCGTCACCGCCTCGGAGTCACCTAGTGCAG,3230 fluorescence intensity (a.u.)
15,ATAGAAACATAGCGTGACACAACATAACAAACCAATGCAACGGAGTCACCTAGTGCAG,4630 fluorescence intensity (a.u.)
16,GACTTGTCCATGCATGCATGCATGACTTGTGTTCAGCCACCGGAGTCACCTAGTGCAG,3700 fluorescence intensity (a.u.)
17,ATTTTCGTGTGCAGTATATGTGTTCCCAACCCTGAGAGCCCGGAGTCACCTAGTGCAG,3620 fluorescence intensity (a.u.)
18,GCGGCGCATCCAGGAGGTTGAGTCGAGCACGCCACCGCTGCGGAGTCACCTAGTGCAG,3420 fluorescence intensity (a.u.)
19,TCTCTTCCCCTCTCCGCGCCGCCCTCCGCCCCGCCCGCGGCGGAGTCACCTAGTGCAG,3270 fluorescence intensity (a.u.)
20,AAAGTCCGCTCGTGTTATTGGTAATTGAACTACTAAGCTACGGAGTCACCTAGTGCAG,41300 fluorescence intensity (a.u.)
21,CCCCATCCTAGATGGAACAACCACGTCATCTCATGGGTGACGGAGTCACCTAGTGCAG,14800 fluorescence intensity (a.u.)
22,ATCTTCTTCTTCATCGCTGTGCAGCTACACACTCTCACTGCGGAGTCACCTAGTGCAG,3180 fluorescence intensity (a.u.)
23,TTTCTTTTCTTCTTTCCTTCTCCCCACGGAGGTGTACGTACGGAGTCACCTAGTGCAG,3440 fluorescence intensity (a.u.)
